In PubChem BioAssay AID1159580 (chemical genetic matrix, 2015):
Among all 5,500 compounds or so, about 2,000 (36%) were called active. Inconclusive results (about 18%) are left out. Rule as the data show it: active = normalized growth mostly below about 0.91 (no sharp cut-off); inconclusive = no clear call, values can overlap the other calls; inactive = mostly above about 0.92. The list shows a part of the results.

Test: chemical genetic growth profiling, strain panel (AID 1159580);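 also: tested at 20 µM; growth read once vehicle control cultures reached saturation at 30 °C; 1 = growth at the plate median or of vehicle wells; lower values mean less growth of the strain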
Settings: S. cerevisiae deletion strains, growth OD

Measured: normalized growth

CCOc1ccc2c(c1)C(C)=CC(C)(C)N2
inactive: locus YAL013W, strain DEP1, hits give low values 0.99 | locus YAL021C, strain ccr4, hits give low values 0.99 | locus YAL026C, strain drs2, hits give low values 0.983 | locus YAL030W, strain snc1, hits give low values 0.996 | locus YBL061C, strain skt5, hits give low values 0.988 | locus YBR009C, strain hhf1, hits give low values 0.996 | locus YBR021W, strain FUR4, hits give low values 0.983 | locus YBR023C, strain chs3, hits give low values 0.994 | locus YBR171W, strain sec66, hits give low values 0.982 | locus YBR229C, strain ROT2, hits give low values 0.986 | locus YBR231C, strain swc5, hits give low values 0.991 | locus YBR279W, strain paf1, hits give low values 0.99 | locus YCL011C, strain gbp2, hits give low values 0.989 | locus YCL016C, strain dcc1, hits give low values 0.995 | locus YCL029C, strain bik1, hits give low values 0.959 | locus YCL061C, strain MRC1, hits give low values 0.994 | locus YCL069W, strain vba3, hits give low values 0.987 | locus YCR088W, strain abp1, hits give low values 0.983 | locus YDL005C, strain med2, hits give low values 0.974 | locus YDL035C, strain GPR1, hits give low values 1.01 | locus YDL040C, strain nat1, hits give low values 0.987 | locus YDL074C, strain BRE1, hits give low values 0.973 | locus YDL101C, strain DUN1, hits give low values 0.976 | locus YDL134C, strain PPH21, hits give low values 0.983 | locus YDL185W, strain tfp1, hits give low values 0.977 | locus YDL192W, strain arf1, hits give low values 0.984 | locus YDR001C, strain nth1, hits give low values 0.986 | locus YDR069C, strain doa4, hits give low values 0.995 | locus YDR101C, strain arx1, hits give low values 0.984 | locus YDR137W, strain rgp1, hits give low values 1.01 | locus YDR150W, strain NUM1, hits give low values 0.993 | locus YDR159W, strain sac3, hits give low values 0.989 | locus YDR162C, strain NBP2, hits give low values 0.99 | locus YDR195W, strain ref2 0.98 | locus YDR297W, strain sur2, hits give low values 0.989 | locus YDR318W, strain mcm21, hits give low values 0.987 | locus YDR334W, strain swr1, hits give low values 0.975 | locus YDR335W, strain msn5, hits give low values 0.995 | locus YDR388W, hits give low values 0.984 | locus YDR392W, strain spt3, hits give low values 0.95 | locus YDR502C, strain sam2, hits give low values 0.993 | locus YEL003W, strain gim4, hits give low values 0.992 | locus YEL037C, strain rad23, hits give low values 0.984 | locus YEL061C, strain CIN8 (second series), hits give low values 0.99 | locus YEL061C, strain CIN8, hits give low values 0.997 | locus YER015W, strain faa2, hits give low values 0.99 | locus YER016W, strain bim1, hits give low values 0.999 | locus YER110C, hits give low values 0.979 | locus YER111C, strain swi4, hits give low values 0.982 | locus YER155C, strain BEM2 (second series), hits give low values 0.98 | locus YER155C, strain BEM2, hits give low values 0.989 | locus YER167W, strain BCK2, hits give low values 1 | locus YFR010W, strain ubp6, hits give low values 0.977 | locus YGL078C, strain dbp3, hits give low values 0.991 | locus YGL086W, strain mad1, hits give low values 1 | locus YGL167C, strain pmr1, hits give low values 0.978 | locus YGL173C, strain kem1, hits give low values 0.98 | locus YGL227W, strain vid30, hits give low values 0.98 | locus YGL240W, strain doc1, hits give low values 0.985 | locus YGL248W, strain PDE1, hits give low values 0.985 | locus YGL253W, strain hxk2, hits give low values 0.984 | locus YGR078C, strain PAC10, hits give low values 0.981 | locus YGR135W, strain pre9, hits give low values 0.974 | locus YGR229C, strain SMI1, hits give low values 1.01 | locus YGR252W, strain gcn5, hits give low values 1.07 | locus YHR013C, strain ard1, hits give low values 0.977 | locus YHR027C, strain rpn1, hits give low values 0.979 | locus YHR030C, strain SLT2, hits give low values 0.994 | locus YHR079C, strain IRE1 (second series), hits give low values 0.975 | locus YHR094C, strain hxt1, hits give low values 0.988 | locus YHR129C, strain ARP1, hits give low values 0.987 | locus YHR142W, strain chs7, hits give low values 0.98 | locus YHR200W, strain rpn10, hits give low values 0.978 | locus YIL066C, strain RNR3, hits give low values 0.974 | locus YIL073C, strain SPO22, hits give low values 0.981 | locus YIL125W, strain kgd1, hits give low values 0.998 | locus YIR030C, strain dcg1, hits give low values 0.981 | locus YJL092W, strain hpr5, hits give low values 0.986 | locus YJL095W, strain BCK1 (second series), hits give low values 0.99 | locus YJL095W, strain BCK1, hits give low values 0.971 | locus YJL115W, strain asf1, hits give low values 0.984 | locus YJL129C, strain trk1, hits give low values 0.996 | locus YJL134W, strain LCB3, hits give low values 0.994 | locus YJL154C, strain vps35, hits give low values 0.98 | locus YJL164C, strain tpk1, hits give low values 0.993 | locus YJL166W, strain qcr8, hits give low values 1 | locus YJL168C, strain set2, hits give low values 0.984 | locus YJL187C, strain SWE1 (second series), hits give low values 0.964 | locus YJL187C, strain SWE1, hits give low values 0.988
